Measurements published in ChEMBL document CHEMBL2218924, “A broad activity screen in support of a chemogenomic map for kinase signalling research and drug discovery” (Biochem J, 2013).

Experiments:
[1] = biological target: Tyrosine-protein kinase SYK (Homo sapiens) (UniProt P43405); details: at 10 µM
[2] = biological target: T1, Mitogen-activated protein kinase kinase kinase 7 (Homo sapiens) (UniProt O43318); details: at 10 µM
T1 sequence (whole entry): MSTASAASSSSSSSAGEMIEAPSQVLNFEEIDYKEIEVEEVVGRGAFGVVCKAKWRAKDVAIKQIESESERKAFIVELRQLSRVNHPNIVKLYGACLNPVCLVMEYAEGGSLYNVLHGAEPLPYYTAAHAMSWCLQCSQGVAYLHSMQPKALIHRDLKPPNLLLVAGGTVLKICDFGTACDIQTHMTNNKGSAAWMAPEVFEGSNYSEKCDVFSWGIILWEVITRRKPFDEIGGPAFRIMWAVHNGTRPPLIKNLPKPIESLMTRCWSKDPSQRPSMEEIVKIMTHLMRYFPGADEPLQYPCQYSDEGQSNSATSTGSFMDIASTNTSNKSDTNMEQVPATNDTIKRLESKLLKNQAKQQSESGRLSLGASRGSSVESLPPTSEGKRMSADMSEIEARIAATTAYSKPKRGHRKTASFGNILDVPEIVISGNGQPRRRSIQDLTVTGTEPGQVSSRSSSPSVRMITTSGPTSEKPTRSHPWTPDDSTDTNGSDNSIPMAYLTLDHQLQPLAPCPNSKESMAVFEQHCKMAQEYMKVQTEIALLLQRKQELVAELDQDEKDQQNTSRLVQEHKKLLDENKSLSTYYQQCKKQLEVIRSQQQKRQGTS

[3] = biological target: T2, Serine/threonine-protein kinase TAO1 (Homo sapiens) (UniProt Q7L7X3); details: at 10 µM
T2 sequence (whole entry): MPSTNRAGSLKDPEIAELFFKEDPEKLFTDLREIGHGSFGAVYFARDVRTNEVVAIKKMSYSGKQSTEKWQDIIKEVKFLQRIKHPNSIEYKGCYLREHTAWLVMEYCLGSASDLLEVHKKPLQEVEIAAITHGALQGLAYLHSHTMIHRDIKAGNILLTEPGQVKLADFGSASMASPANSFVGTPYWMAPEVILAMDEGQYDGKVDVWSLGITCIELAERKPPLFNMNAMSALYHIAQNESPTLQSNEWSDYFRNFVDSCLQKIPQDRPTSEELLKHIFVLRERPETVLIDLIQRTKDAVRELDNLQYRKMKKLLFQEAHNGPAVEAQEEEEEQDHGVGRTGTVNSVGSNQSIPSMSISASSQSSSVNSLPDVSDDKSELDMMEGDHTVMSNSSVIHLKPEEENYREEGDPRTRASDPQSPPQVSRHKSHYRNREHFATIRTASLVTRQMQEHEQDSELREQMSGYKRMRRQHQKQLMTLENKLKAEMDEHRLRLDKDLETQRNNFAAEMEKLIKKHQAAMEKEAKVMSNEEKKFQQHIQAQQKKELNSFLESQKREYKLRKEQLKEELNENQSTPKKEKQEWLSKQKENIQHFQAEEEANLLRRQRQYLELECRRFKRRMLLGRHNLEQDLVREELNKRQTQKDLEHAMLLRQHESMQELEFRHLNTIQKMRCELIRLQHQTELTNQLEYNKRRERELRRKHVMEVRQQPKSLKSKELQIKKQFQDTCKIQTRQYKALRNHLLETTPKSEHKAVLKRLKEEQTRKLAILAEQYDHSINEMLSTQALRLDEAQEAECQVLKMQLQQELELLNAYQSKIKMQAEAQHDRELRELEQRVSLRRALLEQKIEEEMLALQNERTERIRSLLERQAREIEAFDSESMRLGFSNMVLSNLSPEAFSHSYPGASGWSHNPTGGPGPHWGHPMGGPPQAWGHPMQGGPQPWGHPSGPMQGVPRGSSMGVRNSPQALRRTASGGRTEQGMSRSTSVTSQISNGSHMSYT

[4] = biological target: T3, Serine/threonine-protein kinase TAO3 (Homo sapiens) (UniProt Q9H2K8); details: at 1 µM
T3 sequence (whole entry): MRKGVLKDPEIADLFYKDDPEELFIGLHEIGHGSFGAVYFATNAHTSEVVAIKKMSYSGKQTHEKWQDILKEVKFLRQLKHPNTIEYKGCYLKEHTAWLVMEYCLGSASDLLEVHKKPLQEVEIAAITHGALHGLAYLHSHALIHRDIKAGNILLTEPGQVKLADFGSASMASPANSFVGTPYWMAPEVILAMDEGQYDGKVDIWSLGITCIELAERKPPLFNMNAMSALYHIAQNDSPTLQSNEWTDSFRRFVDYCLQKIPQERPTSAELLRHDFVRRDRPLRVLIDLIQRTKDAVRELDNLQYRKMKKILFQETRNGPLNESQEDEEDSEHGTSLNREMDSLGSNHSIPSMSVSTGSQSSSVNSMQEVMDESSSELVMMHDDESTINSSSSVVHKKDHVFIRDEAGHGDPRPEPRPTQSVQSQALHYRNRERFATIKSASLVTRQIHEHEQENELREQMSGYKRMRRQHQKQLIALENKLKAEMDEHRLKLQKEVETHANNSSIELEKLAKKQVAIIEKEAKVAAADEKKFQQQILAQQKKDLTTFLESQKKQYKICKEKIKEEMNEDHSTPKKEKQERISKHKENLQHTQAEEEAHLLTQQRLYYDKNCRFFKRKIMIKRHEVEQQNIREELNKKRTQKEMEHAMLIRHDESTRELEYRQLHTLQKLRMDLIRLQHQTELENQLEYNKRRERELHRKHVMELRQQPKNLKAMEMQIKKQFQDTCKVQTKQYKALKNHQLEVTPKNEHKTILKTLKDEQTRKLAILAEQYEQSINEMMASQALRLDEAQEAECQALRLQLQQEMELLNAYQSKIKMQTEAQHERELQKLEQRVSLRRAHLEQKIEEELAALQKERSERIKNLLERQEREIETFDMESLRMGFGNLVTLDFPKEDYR

[5] = biological target: T3, Serine/threonine-protein kinase TAO3 (Homo sapiens); details: at 10 µM
[6] = biological target: T4, Serine/threonine-protein kinase TBK1 (Homo sapiens) (UniProt Q9UHD2); details: at 1 µM
T4 sequence (whole entry): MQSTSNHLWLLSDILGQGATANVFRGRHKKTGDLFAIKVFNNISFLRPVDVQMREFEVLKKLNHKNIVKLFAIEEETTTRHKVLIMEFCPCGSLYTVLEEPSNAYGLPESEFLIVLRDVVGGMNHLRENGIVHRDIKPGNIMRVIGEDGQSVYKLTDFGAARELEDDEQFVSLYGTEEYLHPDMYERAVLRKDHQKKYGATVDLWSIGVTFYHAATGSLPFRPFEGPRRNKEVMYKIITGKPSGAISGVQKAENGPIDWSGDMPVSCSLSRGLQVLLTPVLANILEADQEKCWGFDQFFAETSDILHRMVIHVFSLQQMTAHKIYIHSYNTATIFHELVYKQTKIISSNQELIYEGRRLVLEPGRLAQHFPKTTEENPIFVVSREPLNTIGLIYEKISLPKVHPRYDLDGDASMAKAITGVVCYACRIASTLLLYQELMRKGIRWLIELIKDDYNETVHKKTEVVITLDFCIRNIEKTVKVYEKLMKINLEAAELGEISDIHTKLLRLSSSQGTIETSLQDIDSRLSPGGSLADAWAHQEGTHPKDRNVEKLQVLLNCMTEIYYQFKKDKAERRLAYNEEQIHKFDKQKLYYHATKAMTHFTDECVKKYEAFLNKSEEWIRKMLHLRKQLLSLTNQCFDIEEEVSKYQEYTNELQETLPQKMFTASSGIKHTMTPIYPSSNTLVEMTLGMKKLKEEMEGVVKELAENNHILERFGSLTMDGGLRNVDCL

[7] = biological target: T4, Serine/threonine-protein kinase TBK1 (Homo sapiens); details: at 10 µM
[8] = biological target: T5, Inhibitor of nuclear factor kappa-B kinase subunit alpha (Homo sapiens) (UniProt O15111); details: at 1 µM
T5 sequence (whole entry): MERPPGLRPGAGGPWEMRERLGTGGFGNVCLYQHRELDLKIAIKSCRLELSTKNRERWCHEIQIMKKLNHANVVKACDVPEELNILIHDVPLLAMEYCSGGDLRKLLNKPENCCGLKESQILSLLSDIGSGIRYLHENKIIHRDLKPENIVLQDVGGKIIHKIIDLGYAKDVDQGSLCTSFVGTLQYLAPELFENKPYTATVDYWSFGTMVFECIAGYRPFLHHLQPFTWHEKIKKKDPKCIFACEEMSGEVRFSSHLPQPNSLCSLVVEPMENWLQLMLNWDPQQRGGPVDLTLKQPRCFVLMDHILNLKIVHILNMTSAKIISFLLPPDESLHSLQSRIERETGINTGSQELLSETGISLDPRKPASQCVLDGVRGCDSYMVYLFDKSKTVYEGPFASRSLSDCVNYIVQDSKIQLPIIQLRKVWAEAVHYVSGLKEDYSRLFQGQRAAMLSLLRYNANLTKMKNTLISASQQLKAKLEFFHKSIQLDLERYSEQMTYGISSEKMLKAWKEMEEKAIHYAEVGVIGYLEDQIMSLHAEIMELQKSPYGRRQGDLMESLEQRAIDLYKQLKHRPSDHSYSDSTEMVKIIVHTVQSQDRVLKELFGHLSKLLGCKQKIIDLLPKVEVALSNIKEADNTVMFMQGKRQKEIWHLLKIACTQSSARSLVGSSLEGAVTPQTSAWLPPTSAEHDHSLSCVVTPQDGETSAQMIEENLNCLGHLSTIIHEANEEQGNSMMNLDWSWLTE

[9] = biological target: T5, Inhibitor of nuclear factor kappa-B kinase subunit alpha (Homo sapiens); details: at 10 µM
[10] = biological target: T1, Mitogen-activated protein kinase kinase kinase 7 (Homo sapiens); details: at 1 µM
[11] = biological target: T2, Serine/threonine-protein kinase TAO1 (Homo sapiens); details: at 1 µM
[12] = biological target: T6, TGF-beta receptor type-1 (Homo sapiens) (UniProt P36897); details: at 1 µM
T6 sequence (whole entry): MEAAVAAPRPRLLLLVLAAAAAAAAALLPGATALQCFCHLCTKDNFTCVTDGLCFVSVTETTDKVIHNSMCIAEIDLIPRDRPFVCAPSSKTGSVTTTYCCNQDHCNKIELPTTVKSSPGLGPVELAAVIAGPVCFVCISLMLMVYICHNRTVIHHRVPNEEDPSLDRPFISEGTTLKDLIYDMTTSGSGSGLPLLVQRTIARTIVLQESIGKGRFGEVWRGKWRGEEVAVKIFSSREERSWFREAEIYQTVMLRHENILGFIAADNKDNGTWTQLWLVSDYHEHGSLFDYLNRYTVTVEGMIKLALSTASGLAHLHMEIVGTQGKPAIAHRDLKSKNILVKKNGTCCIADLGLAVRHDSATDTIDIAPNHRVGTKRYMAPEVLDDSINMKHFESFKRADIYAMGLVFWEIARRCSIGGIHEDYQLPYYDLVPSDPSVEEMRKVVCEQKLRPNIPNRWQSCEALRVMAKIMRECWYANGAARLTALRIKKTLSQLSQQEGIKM

[13] = biological target: Insulin-like growth factor 1 receptor (Homo sapiens) (UniProt P08069); details: at 1 µM
[14] = biological target: Insulin-like growth factor 1 receptor (Homo sapiens) (UniProt P08069); details: at 10 µM
[15] = biological target: T7, Inhibitor of nuclear factor kappa-B kinase subunit beta (Homo sapiens) (UniProt O14920); details: at 1 µM
T7 sequence (whole entry): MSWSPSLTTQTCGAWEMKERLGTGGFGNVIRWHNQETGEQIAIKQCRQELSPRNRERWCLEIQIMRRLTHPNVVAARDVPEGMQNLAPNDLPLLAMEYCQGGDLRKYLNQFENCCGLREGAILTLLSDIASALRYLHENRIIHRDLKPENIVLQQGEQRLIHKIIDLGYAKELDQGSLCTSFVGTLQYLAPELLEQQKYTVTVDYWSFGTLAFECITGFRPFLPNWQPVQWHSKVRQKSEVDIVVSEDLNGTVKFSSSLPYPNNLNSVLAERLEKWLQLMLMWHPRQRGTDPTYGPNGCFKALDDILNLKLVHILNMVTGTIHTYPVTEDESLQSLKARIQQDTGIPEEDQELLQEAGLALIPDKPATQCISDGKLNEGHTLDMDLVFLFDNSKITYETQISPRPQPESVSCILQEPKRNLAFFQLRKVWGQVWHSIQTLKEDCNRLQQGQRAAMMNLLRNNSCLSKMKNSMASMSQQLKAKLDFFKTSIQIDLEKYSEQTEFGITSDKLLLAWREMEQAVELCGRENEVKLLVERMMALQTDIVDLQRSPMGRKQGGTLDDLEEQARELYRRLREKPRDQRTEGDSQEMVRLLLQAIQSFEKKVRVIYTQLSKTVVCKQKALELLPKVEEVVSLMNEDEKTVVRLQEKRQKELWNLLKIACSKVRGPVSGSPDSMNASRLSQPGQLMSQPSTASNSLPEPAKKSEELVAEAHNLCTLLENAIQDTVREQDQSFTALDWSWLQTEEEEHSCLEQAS

[16] = biological target: T7, Inhibitor of nuclear factor kappa-B kinase subunit beta (Homo sapiens); details: at 10 µM

Chain of Insulin-like growth factor 1 receptor (Homo sapiens) (P08069 31-736 limits assumed): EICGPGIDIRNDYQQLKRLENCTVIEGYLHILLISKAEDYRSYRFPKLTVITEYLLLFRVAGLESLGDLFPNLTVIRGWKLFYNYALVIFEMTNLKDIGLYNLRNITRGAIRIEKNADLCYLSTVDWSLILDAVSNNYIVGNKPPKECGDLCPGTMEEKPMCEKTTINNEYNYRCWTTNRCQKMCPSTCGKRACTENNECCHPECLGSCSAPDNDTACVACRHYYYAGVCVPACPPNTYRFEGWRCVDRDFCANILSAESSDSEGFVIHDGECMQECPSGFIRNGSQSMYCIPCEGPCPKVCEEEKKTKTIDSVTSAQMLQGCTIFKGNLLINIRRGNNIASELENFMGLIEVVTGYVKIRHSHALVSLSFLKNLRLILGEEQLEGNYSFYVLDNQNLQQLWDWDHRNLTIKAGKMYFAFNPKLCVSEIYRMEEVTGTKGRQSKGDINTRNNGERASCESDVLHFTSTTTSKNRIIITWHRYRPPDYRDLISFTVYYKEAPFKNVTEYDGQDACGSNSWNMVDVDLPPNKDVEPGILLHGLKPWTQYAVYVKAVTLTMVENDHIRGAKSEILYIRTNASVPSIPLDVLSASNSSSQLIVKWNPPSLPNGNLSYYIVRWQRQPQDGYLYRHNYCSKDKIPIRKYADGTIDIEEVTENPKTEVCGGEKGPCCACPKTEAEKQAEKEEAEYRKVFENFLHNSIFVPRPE
Chain of Insulin-like growth factor 1 receptor (Homo sapiens) (P08069 741-1367 limits assumed): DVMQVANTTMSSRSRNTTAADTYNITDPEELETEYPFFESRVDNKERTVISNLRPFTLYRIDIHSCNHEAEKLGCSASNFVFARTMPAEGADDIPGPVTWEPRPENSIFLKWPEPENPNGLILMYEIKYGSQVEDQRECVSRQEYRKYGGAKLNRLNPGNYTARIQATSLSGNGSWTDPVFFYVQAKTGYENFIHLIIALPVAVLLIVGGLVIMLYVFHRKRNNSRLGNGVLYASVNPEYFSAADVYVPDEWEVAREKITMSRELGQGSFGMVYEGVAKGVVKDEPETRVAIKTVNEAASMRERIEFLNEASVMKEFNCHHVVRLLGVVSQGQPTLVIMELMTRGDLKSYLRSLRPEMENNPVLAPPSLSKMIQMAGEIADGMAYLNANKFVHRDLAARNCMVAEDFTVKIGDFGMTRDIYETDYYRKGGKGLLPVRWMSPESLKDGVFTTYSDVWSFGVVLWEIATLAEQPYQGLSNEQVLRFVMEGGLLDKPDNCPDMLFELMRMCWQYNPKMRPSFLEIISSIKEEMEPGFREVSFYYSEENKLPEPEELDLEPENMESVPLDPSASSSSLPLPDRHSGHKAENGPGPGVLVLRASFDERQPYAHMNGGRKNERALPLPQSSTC

Compound | residual activity [1] [%] | residual activity [2] [%] | residual activity [3] [%] | residual activity [4] [%] | residual activity [5] [%] | residual activity [6] [%] | residual activity [7] [%] | residual activity [8] [%] | residual activity [9] [%] | residual activity [10] [%] | residual activity [11] [%] | residual activity [12] [%] | residual activity [13] [%] | residual activity [14] [%] | residual activity [15] [%] | residual activity [16] [%]
O=C1NC(=O)C(c2cn(CCCn3ccnc3)c3ccccc23)=C1Nc1ccccc1 | 67 | 66 | 37 | 63 | 19 | 22 | 9 | 112 | 103 | – | – | – | – | – | – | –
Nc1ncnc2c1cnn2-c1ccccc1 | 92 | 88 | 80 | 100 | 87 | – | – | – | 85 | 89 | 94 | 92 | 88 | 76 | 97 | 86
